Source: PubChem BioAssay (Tox21)
Where “and” joins values, the source holds several entries; their conditions need not be identical. Equal entries are not always repeated. Results filed as inconclusive are left out. Calls of active or inactive are those of the source. Calls follow the shape of the dose curve; as a rule, active = well fitted cell-killing curve with a large enough effect in the repeat runs; inconclusive = weak or mixed curves; inactive = no such curve, though single readings can be large or run the other way.

Experiment: qHTS assay for identifying genotoxic compounds that show differential cytotoxicity against isogenic chicken DT40 cell lines with known DNA damage response pathways - Rad54/Ku70 mutant cell line (AID 743015); also: nearly all actives have a fitted effect of over 60% in size
Details: DT40 Rad54/Ku70 mutant viability, CellTiter-Glo, 40 h; series mostly up to 66.8 µM; activity change, negative = cytotoxicity: at the top concentration
% is scaled to controls: 0 for no effect and ±100 for the full control effect; potency is read from the fitted curve at half-maximal effect.

| SMILES | Potency | activity change, negative = cytotoxicity |
| --- | --- | --- |
| Fc1ccccc1[C@@H](F)COC1CCC(Nc2ncnc3[nH]ncc23)CC1 (some centres undefined) | 12.2 µM (active) |  |
| CC(C)=CC=O |  | 7.83% [at 95.1 µM] (inactive) |
| CC(=O)Nc1ccc(N)cc1 |  | 1.46% [at 95.1 µM] (inactive) |
| O=C(N/N=C/c1ccc([N+](=O)[O-])o1)c1ccc(O)cc1 | 4.52 µM (active) |  |
| O=S1OCCO1 |  | -2.2% [at 95.1 µM] (inactive) |
| CCOC(=O)CC(=O)C(=O)OCC |  | 2.13% (inactive) |
| CC(COc1ccc(C(C)(C)C)cc1)OS(=O)OCCCl (centres undefined) |  | 5.94% [at 95.1 µM] (inactive) |
| CCCOC(=O)c1ccc(C(=O)OCCC)nc1 |  | 1.43% (inactive) |
| CCCCCCCCCCCCCCCCBr |  | 8.1% [at 30.7 µM] (inactive) |
| C=CC(=C)CCCC(C)(C)OC(C)=O |  | -0.455% (inactive) |
| OCC1CC=CCC1 (centres undefined) |  | 3.22% (inactive) |
| COc1cc2ncnc(Nc3ccc(F)c(Cl)c3)c2cc1OCCCN1CCOCC1 | 21.1 µM (active) |  |
| CO[C@H]1C=CO[C@@]2(C)Oc3c(C)c(O)c4c(O)c(c5c(c4c3C2=O)=NC2(CCN(CC(C)C)CC2)N=5)NC(=O)/C(C)=C\C=C/[C@H](C)[C@H](O)[C@@H](C)[C@@H](O)[C@@H](C)[C@H](OC(C)=O)[C@@H]1C | 11.9 µM (active) and 30 µM (active) |  |
| CCCCCC=CCC=CCCCCCCCC(=O)OCC |  | -3.65% (inactive) |
| COc1cc2c(N3CCN(C(=O)Nc4ccc(OC(C)C)cc4)CC3)ncnc2cc1OCCCN1CCCCC1 | 5.96 µM (active) |  |
| CC(=O)[C@H]1CC[C@H]2[C@@H]3C=CC4=CC(=O)CC[C@@]4(C)[C@@H]3CC[C@]12C | 4.52 µM (active) |  |
| CCCCCCCCCCCCCCC[C@H](O)[C@@H](N)CO |  | 1.22% (inactive) |
| O=C(O)c1cccnc1C(=O)O |  | 7.59% (inactive) |
| Oc1ccc(Nc2ccccc2)cc1 | 6.86 µM (active) |  |

| SMILES | Potency | activity change, negative = cytotoxicity |
| --- | --- | --- |
| CC1(C)C2=CCCC(C)(C)[C@]23CC[C@H]1C3 | 30.6 µM (active) |  |
| COC(=O)[C@@H]1CC2=CC(=O)CC[C@]2(C)[C@@]23O[C@@H]2C[C@@]2(C)[C@@H](CC[C@@]24CCC(=O)O4)[C@H]13 |  | 3.68% (inactive) |
| COCC(O)CO (centres undefined) |  | -0.15% [at 95.1 µM] (inactive) |
| CCC(=O)OC/C=C/c1ccccc1 |  | -25.6% (inactive) |
| O=C(CCC1CCN(Cc2ccccc2)CC1)c1ccc2c(c1)NCCCC2 | 8.41 µM (active) |  |
| CCc1cccc(N(C)C(N)=Nc2cccc3ccccc23)c1 | 11.9 µM (active) |  |
| O=Cc1c(Cl)cccc1Cl |  | 7.77% [at 95.1 µM] (inactive) |
| c1cnc2c(n1)CCCC2 |  | 3.59% (inactive) |
| C[Si]1(C)O[Si](C)(C)O[Si](C)(C)O1 |  | 1.16% (inactive) |
| COC(OC)(C(=O)c1ccccc1)c1ccccc1 | 48.5 µM (active) |  |
| CC(C)CCCC(=O)O |  | -1% (inactive) |
| CCCOCCOCCO |  | 7.51% (inactive) |
| CC1CN(c2cc3c(cc2F)c(=O)c(C(=O)O)cn3-c2ccc(F)cc2F)CCN1 (centres undefined) |  | 8.05% (inactive) |
| CC(C)(CCl)c1ccccc1 |  | 6.09% (inactive) |
| Nc1ccc(Cl)cc1[N+](=O)[O-] |  | 3.73% (inactive) |
| CC(Cl)C(Cl)Cl (centres undefined) |  | 1.86% (inactive) |
| Cc1nc2ccccc2s1 |  | 2.83% [at 95.1 µM] (inactive) |
| C=CCCCCCCCCCCCCCCCC |  | -0.283% [at 8.55 µM] (inactive) |

Experiment: qHTS assay to identify small molecule antagonists of the androgen receptor (AR) signaling pathway - cell viability counter screen (AID 743033; also: nearly all actives have a fitted effect of over 45% in size)
Details: AR-bla HEK293 viability, CellTiter-Glo luminescence, 16 h; series mostly up to 58.5 µM; activity change, negative = cytotoxicity: at the top concentration

| SMILES | Potency | activity change, negative = cytotoxicity |
| --- | --- | --- |
| Fc1ccccc1[C@@H](F)COC1CCC(Nc2ncnc3[nH]ncc23)CC1 (some centres undefined) | 49 µM (active) |  |
| CC(C)=CC=O |  | 0.129% [at 78.9 µM] (inactive) |
| CC(=O)Nc1ccc(N)cc1 |  | 0.181% [at 78.9 µM] (inactive) |
| O=C(N/N=C/c1ccc([N+](=O)[O-])o1)c1ccc(O)cc1 |  | -23.8% [at 27 µM] (inactive) |
| O=S1OCCO1 |  | 0.584% [at 78.9 µM] (inactive) |
| CCOC(=O)CC(=O)C(=O)OCC |  | -2.3% (inactive) |
| CC(COc1ccc(C(C)(C)C)cc1)OS(=O)OCCCl (centres undefined) |  | 0.0171% [at 78.9 µM] (inactive) |
| CCCOC(=O)c1ccc(C(=O)OCCC)nc1 |  | 0.575% (inactive) |
| CCCCCCCCCCCCCCCCBr |  | 5.23% [at 27 µM] (inactive) |
| C=CC(=C)CCCC(C)(C)OC(C)=O |  | 10.1% (inactive) |
| OCC1CC=CCC1 (centres undefined) |  | 3.46% (inactive) |
| COc1cc2ncnc(Nc3ccc(F)c(Cl)c3)c2cc1OCCCN1CCOCC1 |  | 2.24% (inactive) |
| CO[C@H]1C=CO[C@@]2(C)Oc3c(C)c(O)c4c(O)c(c5c(c4c3C2=O)=NC2(CCN(CC(C)C)CC2)N=5)NC(=O)/C(C)=C\C=C/[C@H](C)[C@H](O)[C@@H](C)[C@@H](O)[C@@H](C)[C@H](OC(C)=O)[C@@H]1C | inactive |  |
| CCCCCC=CCC=CCCCCCCCC(=O)OCC |  | -4.61% (inactive) |
| COc1cc2c(N3CCN(C(=O)Nc4ccc(OC(C)C)cc4)CC3)ncnc2cc1OCCCN1CCCCC1 | 6.01 µM (active) |  |
| CC(=O)[C@H]1CC[C@H]2[C@@H]3C=CC4=CC(=O)CC[C@@]4(C)[C@@H]3CC[C@]12C |  | -4% [at 27 µM] (inactive) |
| CCCCCCCCCCCCCCC[C@H](O)[C@@H](N)CO |  | 2.42% (inactive) |
| O=C(O)c1cccnc1C(=O)O |  | 4.36% (inactive) |
| Oc1ccc(Nc2ccccc2)cc1 |  | 5.3% (inactive) |

| SMILES | Potency | activity change, negative = cytotoxicity |
| --- | --- | --- |
| CC1(C)C2=CCCC(C)(C)[C@]23CC[C@H]1C3 |  | -18.7% (inactive) |
| COC(=O)[C@@H]1CC2=CC(=O)CC[C@]2(C)[C@@]23O[C@@H]2C[C@@]2(C)[C@@H](CC[C@@]24CCC(=O)O4)[C@H]13 |  | 5.58% (inactive) |
| COCC(O)CO (centres undefined) |  | -6.92% [at 78.9 µM] (inactive) |
| CCC(=O)OC/C=C/c1ccccc1 |  | 4.23% (inactive) |
| O=C(CCC1CCN(Cc2ccccc2)CC1)c1ccc2c(c1)NCCCC2 |  | -17.3% (inactive) |
| CCc1cccc(N(C)C(N)=Nc2cccc3ccccc23)c1 |  | 0.573% (inactive) |
| O=Cc1c(Cl)cccc1Cl |  | -0.839% [at 78.9 µM] (inactive) |
| c1cnc2c(n1)CCCC2 |  | 4.82% (inactive) |
| C[Si]1(C)O[Si](C)(C)O[Si](C)(C)O1 |  | 0.58% (inactive) |
| COC(OC)(C(=O)c1ccccc1)c1ccccc1 |  | -9.05% (inactive) |
| CC(C)CCCC(=O)O |  | 7.14% (inactive) |
| CCCOCCOCCO |  | 0.328% (inactive) |
| CC1CN(c2cc3c(cc2F)c(=O)c(C(=O)O)cn3-c2ccc(F)cc2F)CCN1 (centres undefined) |  | -0.373% (inactive) |
| CC(C)(CCl)c1ccccc1 |  | 0.485% (inactive) |
| Nc1ccc(Cl)cc1[N+](=O)[O-] |  | -6.66% (inactive) |
| CC(Cl)C(Cl)Cl (centres undefined) |  | 1.67% (inactive) |
| Cc1nc2ccccc2s1 |  | 0.254% [at 78.9 µM] (inactive) |
| C=CCCCCCCCCCCCCCCCC |  | 0.86% [at 7.04 µM] (inactive) |
